Six1-Eya2 inh – Six1/Eya2 interaction inhibition | AID 651725 | activity change, % (concentration not given with the values) | hit rate 0.56% among 360,000 | AlphaScreen GST-Six1/His-Eya2 binding, biochemical; active compounds read low | Q15475+O00167; in the data active = activity change below about -65%; inconclusive = mostly about -30% to -63%
Target sequence (O00167 whole entry, looked up): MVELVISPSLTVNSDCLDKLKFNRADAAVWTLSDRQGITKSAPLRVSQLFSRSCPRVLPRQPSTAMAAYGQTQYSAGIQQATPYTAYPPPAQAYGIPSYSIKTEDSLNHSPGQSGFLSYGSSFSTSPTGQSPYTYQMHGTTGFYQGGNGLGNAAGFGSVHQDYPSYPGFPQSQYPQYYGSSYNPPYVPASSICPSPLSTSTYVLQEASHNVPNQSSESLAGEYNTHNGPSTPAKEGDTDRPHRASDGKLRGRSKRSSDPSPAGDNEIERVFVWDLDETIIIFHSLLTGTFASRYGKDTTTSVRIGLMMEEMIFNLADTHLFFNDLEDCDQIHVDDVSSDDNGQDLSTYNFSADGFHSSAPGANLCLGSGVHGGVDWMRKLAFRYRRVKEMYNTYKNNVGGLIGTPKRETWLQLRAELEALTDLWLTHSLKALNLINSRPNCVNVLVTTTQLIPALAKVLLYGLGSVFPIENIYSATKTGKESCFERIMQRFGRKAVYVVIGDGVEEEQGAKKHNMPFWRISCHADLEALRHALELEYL
Target sequence (Q15475 whole entry, looked up): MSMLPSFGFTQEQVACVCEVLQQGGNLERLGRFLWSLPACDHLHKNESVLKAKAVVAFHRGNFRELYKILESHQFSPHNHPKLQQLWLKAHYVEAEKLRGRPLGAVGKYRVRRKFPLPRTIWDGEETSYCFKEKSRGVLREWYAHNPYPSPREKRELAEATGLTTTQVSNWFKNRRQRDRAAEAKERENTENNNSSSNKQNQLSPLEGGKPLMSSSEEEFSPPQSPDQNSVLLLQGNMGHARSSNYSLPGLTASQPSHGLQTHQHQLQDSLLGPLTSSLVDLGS
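GST-Six1 + His-Eya2 (5X stock: 250/500 nM); Tris pH 8.0, 300 mM NaCl, 0.05% BSA, 0.02% Tween 20; GSH donor/Ni acceptor beads; 1 h 37 °C dark; AlphaScreen readout.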
TDP1 block – blocks human tyrosyl-DNA phosphodiesterase 1; Q9NUW8; Potency, µM (highest dose often 130 µM), for inactives: top-dose activity change, negative = inhibition, usual class: inhibitors; AID 485290; hit rate 0.28% among 350,000; recombinant TDP1, AlphaScreen DNA substrate cleavage; also: potency is read from the fitted curve at half-maximal effect; nearly all actives have a fitted effect of over 40% in size
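Recombinant human Tdp1 (E. coli-expressed, 1 nM final) preincubated with compounds 15 min at room temperature, then 5'-biotin/3'-phosphotyrosine-FITC DNA substrate (15 nM final) added for 5 min. AlphaScreen beads (10 ug/ml final) added 10 min; cleavage lowers signal.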
TDP1 cell noCPT – qHTS for Inhibitors of human tyrosyl-DNA phosphodiesterase 1 (TDP1): qHTS in cells in absence of CPT; DT40 Tdp1-/- hTDP1 cells, no CPT, ATP luminescence, 48 h; Potency, µM (doses to about 46.2 µM), without a hit: at the highest dose activity change, negative = growth inhibition, usual class: inhibitors; hit rate 15% among 420,000; AID 686978, 2013; also: potency is read from the fitted curve at half-maximal effect; nearly all actives have a fitted effect of over 55% in size
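No-CPT arm: Tdp1-/-;hTDP1 DT40 cells (400/well) plus compounds, incubated ≥48 hr at 37 °C. Readout CellTiter-Glo luminescence.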
CtBP-E1A inh – blocks the CtBP interaction with E1A. hit rate 0.49% among 340,000. AlphaScreen GST-E1A/His-CtBP binding, 1536-well; active compounds read low. activity change, % (concentration not given with the values); in the data active = activity change below about -65%; inconclusive = mostly about -30% to -63%
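AlphaScreen with 125 nM GST-E1A and 125 nM His-CtBP (5X stocks) in Tris pH 8.0, 300 mM NaCl, BSA, Tween 20, TCEP. Compounds preincubated 2 h at 37 deg C, then glutathione donor/nickel acceptor beads added for 1 h at 37 deg C in dark.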
TDP1 cell CPT – DT40-hTDP1 cell growth loss with CPT. AID 686979. hit rate 12% among 420,000. Potency, µM (top dose mostly 46.2 µM), for the others: at the top dose activity change, negative = growth inhibition, usual class: inhibitors. chicken DT40 Tdp1-/-;hTDP1 cells + 20 nM CPT, ATP luminescence, 48 h; also: potency is read from the fitted curve at half-maximal effect; nearly all actives have a fitted effect of over 55% in size
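Chicken DT40 Tdp1-/- cells complemented with human TDP1, 400 cells/well, exposed to compounds plus 20 nM camptothecin for at least 48 h at 37 C; viability read as ATP content by CellTiter-Glo luminescence.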
IL-1B inflam inh – blocks inflammasome-driven IL-1 beta release | THP-1 LPS/ATP IL-1B secretion, AlphaLISA, 16 h; active compounds read low | activity change, % at 57.5 µM | hit rate 4.7% among 360,000; in the data active = activity change below about -50%; inconclusive = mostly about -30% to -49%
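THP-1 cells pretreated 1 hr with compounds (up to 57.5 uM final), then stimulated with LPS (250 ng/mL final) plus ATP (1.25 mM final); secreted IL-1B measured by AlphaLISA after 16 hr, decreased signal indicating inhibition.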
Starred values were filed as active, the others as inactive; ? = inconclusive; . = no result shown; [ ] = remark or other dose. This is a sample that favours compounds with a hit; in the whole collection about 18% have one here. Unless noted, calls follow the shape of the dose curve; as a rule, active = well fitted curve in the direction sought with a large enough effect; inconclusive = small, poorly fitted or top-dose-only effect, or another doubt; inactive = no such curve, though single readings can be large; an effect the other way counts as inactive or inconclusive. % is scaled to controls: 0 for no effect and ±100 for the full control effect.

SMILES | Six1-Eya2 inh | TDP1 block | TDP1 cell noCPT | CtBP-E1A inh | TDP1 cell CPT | IL-1B inflam inh
O=C1CN(CCN2CC(=O)NC(=O)C2)CC(=O)N1 | . | . | 7.08µM* | . | 7.94µM* | .
CCc1sc(N(C(=O)Cc2ccccc2)c2ccccc2)nc1-c1ccccc1 | 3.5 | 0.0% | ? | 2.8 | ? | 24.9
COC(=O)CCCNC(=O)CC1C(=O)NCCN1Cc1ccoc1 (stereo not drawn) | 0.0 | . | 1.0% | . | -2.7% | 8.1
Cc1c(NC(=O)CSc2nc(-c3ccco3)cc(C(F)(F)F)n2)c(=O)n(-c2ccccc2)n1C | -0.1 | 3.3% | -6.0% | -0.8 | ? | -1.8
Cc1ncnc2nc[nH]c12 | . | . | 1.78µM* | . | 1.78µM* | .
COC(=O)c1cc(Br)c(=O)n(CCc2ccc(F)cc2)c1 | 11.4 | 1.1% | -10.3% | 3.3 | -19.4% | 13.3
Cc1ccnc2ccc(F)cc12 | . | . | -2.5% | . | 1.2% | .
COc1ccc(CCNC(=O)c2ccc(NC3=NC4CS(=O)(=O)CC4S3)cc2)cc1OC (stereo not drawn) | 0.9 | 0.5% | 15.6% | 1.3 | 2.0% | 0.0
Cc1ccc(S(=O)(=O)N2CCC(=O)N(C(COC(=O)Nc3ccccc3)Cc3ccccc3)CC2)cc1 (stereo not drawn) | -2.9 | -3.1% | ? | -6.7 | 20.6µM* | 0.0
CCOCC(=O)Nc1cc(S(=O)(=O)N2CCOCC2)ccc1N1CCCCC1 | -5.2 | 0.0% | 16.4µM* | 0.0 | 14.6µM* | 8.2
Cc1ccc(NCC(=O)N/N=C\c2ccc([N+](=O)[O-])o2)cc1 | -7.7 | 6.4% | 18.4µM* | -9.1 | 13µM* | -63.7*
CCOc1ccccc1C1C(C(N)=O)=C(C)Nc2nc(-c3cccc(C)c3)nn21 (stereo not drawn) | -1.4 | 7.8% | -14.4% | -12.7 | -6.7% | -15.6
O=C(CN1C(=O)c2cccc3cccc1c23)N1CCc2ccccc2C1 | 29.8 | -4.1% | 11.6µM* | 31.2 | 20.6µM* | -13.8
Nc1ccccc1C(=O)CC(N)C(=O)O (stereo not drawn) | . | 10.7% | -15.8% | . | -2.9% | .
C/C(=C\C(=O)c1ccc(Br)cc1)NNC(=O)c1ccccc1 | 15.1 | . | 18.4µM* | 13.7 | ? | 45.9
O=C(COc1ccccc1CNC[C@H]1O[C@@H](n2ccc(=O)[nH]c2=O)[C@H](O)[C@@H]1O)N1CCCCC1 | 0.0 | . | 5.0% | 2.3 | -1.7% | 0.0
O=C(CSc1n[nH]c(-c2ccncc2)n1)NCCc1ccccc1 | -6.8 | 5.5% | ? | 4.2 | ? | 0.0
CC(=O)c1cccc(NC(=O)CSc2nc(=O)n(Cc3ccccn3)c3c2CCC3)c1 | -9.9 | 0.0% | ? | 6.0 | -29.1% | ?
O=C(N/N=C/c1cc([N+](=O)[O-])ccc1O)C(O)(c1ccccc1)c1ccccc1 | ? | 5.1% | 16.4µM* | ? | ? | 182.5
O=C(Nc1ccccc1)c1nc[nH]c1C(=O)N1CCN(c2ccccc2)CC1 | 4.1 | 0.1% | ? | 2.5 | ? | -6.3
CN(CCc1ccc(Cl)c(Cl)c1)CCN1CCCC1 | . | 8.5% | 23.7µM* | . | 8.2µM* | .
COc1ccc(CCNC(=O)c2c(O)c3cccc4c3n(c2=O)CC4)cc1OC | 9.0 | 1.0% | -26.4% | -1.4 | -0.1% | 18.5
C[N+]1(C)CCC(OC(=O)C(O)(c2ccccc2)C2CCCC2)C1 (stereo not drawn) | -4.4 | . | -1.8% | -0.5 | 0.1% | -6.9
COc1ccc(CC(=O)N2CCc3cc(OC)c(OC)cc3C2COc2ccc(OC)cc2)cc1 (stereo not drawn) | . | 13.0% | 16.4µM* | . | ? | .
COc1ccc(C2Nc3ccccc3C(=O)N2Cc2ccccc2)cc1CSc1ccccn1 (stereo not drawn) | -2.6 | 1.0% | 18.4µM* | -1.7 | 23.1µM* | .
SMILES | Six1-Eya2 inh | TDP1 block | TDP1 cell noCPT | CtBP-E1A inh | TDP1 cell CPT | IL-1B inflam inh
CC1CCC(N(C)C(=O)CN2C(=O)NC(c3ccccc3)(c3ccccc3)C2=O)CC1 (stereo not drawn) | 0.2 | . | ? | -8.3 | 23.1µM* | 2.6
Cc1ccc(NC(=O)CC(c2ccc(F)cc2)N2Cc3ccccc3C2=O)cc1C (stereo not drawn) | . | . | -23.8% | . | -14.6% | .
CN1C(=O)C(O)(CC(=O)c2cccc(-n3cccc3)c2)c2ccccc21 (stereo not drawn) | -9.2 | 6.6% | ? | -10.2 | 20.6µM* | -10.9
CCCCCNCC(=O)Nc1cc(C(F)(F)F)ccc1OCCOC | 5.7 | 3.7% | ? | . | ? | -6.3
COc1cccc(-n2cnc(=O)c3cccnc32)c1 | -6.2 | 2.6% | -13.4% | 6.2 | -8.6% | 7.8
COC(=O)c1ccc(OCC2c3cc(OC)c(OC)cc3CCN2C(=O)c2ccccc2F)cc1 (stereo not drawn) | . | 5.2% | 18.4µM* | . | ? | .
CC(=O)N1CCc2cc(S(=O)(=O)NCc3ccc(C)cc3)ccc21 | 3.8 | 1.8% | 7.31µM* | 5.3 | ? | 50.8
Cc1cc([N+](=O)[O-])nn1CCCC(=O)O | 2.1 | 2.7% | 13.9% | 6.8 | -8.4% | 18.7
CCOc1ccc(Nc2c(S(=O)(=O)c3ccc(C)cc3)cnc3cc(OC)c(OC)cc23)cc1 | . | 2.0% | 11.6µM* | . | ? | .
Cc1cc(=O)[nH]c(NCc2ccccc2)n1 | 7.0 | -1.2% | 15.5% | -11.7 | -9.2% | 27.5
COc1ccc(S(=O)(=O)N2C3CCC2CC(NC(=O)NC2CCCCC2)C3)cc1 (stereo not drawn) | 9.2 | 3.9% | ? | 8.2 | ? | -15.4
COc1ccc(C(=O)N2CCC(C(=O)c3c(C)cc(C)cc3C)CC2)cc1 | -2.3 | 0.0% | 23.1µM* | -4.6 | ? | -4.1
Nc1nc(Nc2cccc3ccccc23)nc(C2CCCC2=O)n1 (stereo not drawn) | . | -2.2% | . | . | . | .
FC(F)Oc1ccc(-c2c[n+]3c(n2-c2ccccc2)CCCCC3)cc1 | 0.4 | 1.4% | 1.46µM* | . | 2.06µM* | ?
COc1ccc(CN2C(=O)C(CC(=O)NCc3cccc4ccccc34)CC(C(=O)N(C)C)=C2C)cc1 (stereo not drawn) | 21.2 | . | -16.3% | 13.9 | 2.0% | 8.7
